22 compounds from PubChem BioAssay (NCATS) can be followed below.

The target in assay [1] is D(1A) dopamine receptor (Homo sapiens) (UniProt P21728). The assay is described as follows: HTS Assay for Allosteric Agonists of the Human D1 Dopamine Receptor: Primary Screen for Agonists (AID 488981). Further: 0% is about no effect. Particulars: Inducible HEK293 T-REx D1 cells, calcium-flux fluorescence, 180 s kinetic; series mostly up to 41.8 µM. In a few lines: (§1)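 Tetracycline-induced HEK293 Trex D1 cells with forced coupling to calcium, loaded with no-wash calcium dye; kinetic fluorescence read 180 s after compound addition for agonism, then a further 180 s after an EC20 dopamine challenge for potentiation.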

The target is the same in assay [2]. Nature of the assay: HTS Assay for Allosteric Agonists of the Human D1 Dopamine Receptor: Primary Screen for Potentiators (AID 488982). Further: 0% is about no effect. Particulars: HEK293 T-REx D1 inducible cells, calcium flux, kinetic fluorescence; series mostly up to 8.37 µM. An outline of the steps:
as §1
(Calcium assays in cells follow changes in intracellular calcium, usually with a dye or a luminescent sensor.)

Assay [3] has the same target. The assay is described as follows: HTS Assay for Allosteric Agonists of the Human D1 Dopamine Receptor: Primary Screen for Antagonists (AID 488983).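 Further: calcium flux response to an EC80 dopamine challenge measured with no-wash dye; nearly all actives have a fitted effect of over 65% in size.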 Further: potency means the concentration at half of the fitted maximal effect. Particulars: D1 receptor cell assay, antagonist mode, qHTS titration; series mostly up to 41.8 µM. An outline of the steps: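 Screening of inducible HEK293 T-REx D1 cells: compound first, EC80 dopamine 180 s later, each phase read kinetically for calcium over 180 s.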
A general note: In qHTS, concentration-response curves come from the screen itself.

A short description of assay [4]: Validation screen for small molecules that induce genotoxicity in human embryonic kidney (HEK293T) cells expressing luciferase-tagged ELG1 (AID 493106). Further: 0% is about no effect. Particulars: luminescence; series mostly up to 46.1 µM. In a few lines: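 Reporter-gene quantitative HTS in HEK293T cells carrying luciferase-tagged ELG1, whose level climbs under genotoxic stress. Compound exposure lasts 16 hr at 37 °C before luciferase detection.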

Assay [5] concerns the target ATPase family AAA domain-containing protein 5 (Homo sapiens) (UniProt Q96QE3). Nature of the assay: Validation screen for small molecules that inhibit ELG1-dependent DNA repair in human embryonic kidney (HEK293T) cells expressing luciferase-tagged ELG1 (AID 493107). Further: nearly all actives have a fitted effect of over 70% in size. Further: potency means the concentration at half of the fitted maximal effect. Particulars: HEK293T ELG1-luciferase level, luminescence, 5-fluorouridine co-treatment, 16 h; series mostly up to 46.1 µM. In a few lines: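 Quantitative HTS in HEK293T cells carrying luciferase-tagged ELG1, stimulated with 5-fluorouridine alongside compound for 16 hr. Loss of luciferase signal marks inhibition of ELG1 response.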

In assay [6] the target is Thyrotropin-releasing hormone receptor (Homo sapiens) (UniProt P34981). The assay is described as follows: qHTS for Small Molecule Agonists and Allosteric Enhancers of Human TRH Receptor: Validation Screen for Agonists (AID 493127;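 active means calcium activation more than 3 SD above the typical response in the agonist read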;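 further: intracellular calcium rise by fluo-8 fluorescence before TRH EC20 addition; 0% is about no effect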). Particulars: TRH receptor agonist cell assay; at 2 µM; stronger effect = higher value. An outline of the steps:
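Gq-coupled calcium mobilization in TRHR cells after compound addition, monitored kinetically with fluo-8 dye on an FDSS reader.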

Assay [7] in a line: Nrf2 qHTS screen for inhibitors: Validation (AID 493153; active means well fitted inhibition curve with a large enough effect in the main read-out, with a control signal flat, not every such curve was filed as active; further: potency means the concentration at half of the fitted maximal effect). Particulars: A549 ARE-Fluc reporter, 18-24 h; Potency: luciferase luminescence; viability change: measured here: cytotoxicity max response; luciferase luminescence, at 46.1 µM (top of the series). In a few lines:
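Dose-response validation uses reporter A549 cells with firefly luciferase under an antioxidant response element. Compounds stay on cells 18-24 h at 37°C, and luminescence indicates Nrf2-driven transcription.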

The nature of assay [8]: qHTS for Inhibitors of Cell Surface uPA Generation: Validation Assay (AID 493164).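 Further: RAW 264.7 macrophage cells exposed to compound for 18 h; 0% is about no effect.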 As to conditions: mouse cells, plasminogen activation; series mostly up to 38.3 µM. An outline of the steps:
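RAW 264.7, 4000 cells/well, o/n plating; cpd 7-pt 1:5 dilution 2.45 nM–38.3 uM final; 18 h, 37 C/5% CO2; ATP-Lite, 5 s luminescence exposure.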

Assay [9] has as its target ATP-dependent 6-phosphofructokinase (Trypanosoma brucei brucei) (UniProt O15648). The assay is described as follows: qHTS Assay to Find Inhibitors of T. brucei phosphofructokinase: hit validation (AID 492961).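 Further: luminescence reports ADP formed as PFK phosphorylates fructose-6-phosphate with ATP; on the % scale 0 is the no-effect control and ±100 the full control effect.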 Particulars: T. brucei PFK, ADP-Glo luminescence; series mostly up to 51.4 µM. In a few lines: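 Compounds titrated; %activity normalized to 0x and 1x enzyme controls, curve-fitted. Readout: ADP-Glo luminescence after 45 min room-temperature reaction of 1.25 nM PFK, 0.1 mM ATP, 0.5 mM F6P, pH 8.0.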

Records with an inconclusive call do not appear. Activity calls are given as the source filed them. Unless noted, the call rests on the fitted dose curve; in most records, active means well fitted curve in the direction sought with a large enough effect; inconclusive means small, poorly fitted or top-dose-only effect, or another doubt; inactive means no such curve, though single readings can be large; an effect the other way counts as inactive or inconclusive.

Chain of ATPase family AAA domain-containing protein 5 (Homo sapiens) (Q96QE3 whole entry, looked up, the tested form may be a part): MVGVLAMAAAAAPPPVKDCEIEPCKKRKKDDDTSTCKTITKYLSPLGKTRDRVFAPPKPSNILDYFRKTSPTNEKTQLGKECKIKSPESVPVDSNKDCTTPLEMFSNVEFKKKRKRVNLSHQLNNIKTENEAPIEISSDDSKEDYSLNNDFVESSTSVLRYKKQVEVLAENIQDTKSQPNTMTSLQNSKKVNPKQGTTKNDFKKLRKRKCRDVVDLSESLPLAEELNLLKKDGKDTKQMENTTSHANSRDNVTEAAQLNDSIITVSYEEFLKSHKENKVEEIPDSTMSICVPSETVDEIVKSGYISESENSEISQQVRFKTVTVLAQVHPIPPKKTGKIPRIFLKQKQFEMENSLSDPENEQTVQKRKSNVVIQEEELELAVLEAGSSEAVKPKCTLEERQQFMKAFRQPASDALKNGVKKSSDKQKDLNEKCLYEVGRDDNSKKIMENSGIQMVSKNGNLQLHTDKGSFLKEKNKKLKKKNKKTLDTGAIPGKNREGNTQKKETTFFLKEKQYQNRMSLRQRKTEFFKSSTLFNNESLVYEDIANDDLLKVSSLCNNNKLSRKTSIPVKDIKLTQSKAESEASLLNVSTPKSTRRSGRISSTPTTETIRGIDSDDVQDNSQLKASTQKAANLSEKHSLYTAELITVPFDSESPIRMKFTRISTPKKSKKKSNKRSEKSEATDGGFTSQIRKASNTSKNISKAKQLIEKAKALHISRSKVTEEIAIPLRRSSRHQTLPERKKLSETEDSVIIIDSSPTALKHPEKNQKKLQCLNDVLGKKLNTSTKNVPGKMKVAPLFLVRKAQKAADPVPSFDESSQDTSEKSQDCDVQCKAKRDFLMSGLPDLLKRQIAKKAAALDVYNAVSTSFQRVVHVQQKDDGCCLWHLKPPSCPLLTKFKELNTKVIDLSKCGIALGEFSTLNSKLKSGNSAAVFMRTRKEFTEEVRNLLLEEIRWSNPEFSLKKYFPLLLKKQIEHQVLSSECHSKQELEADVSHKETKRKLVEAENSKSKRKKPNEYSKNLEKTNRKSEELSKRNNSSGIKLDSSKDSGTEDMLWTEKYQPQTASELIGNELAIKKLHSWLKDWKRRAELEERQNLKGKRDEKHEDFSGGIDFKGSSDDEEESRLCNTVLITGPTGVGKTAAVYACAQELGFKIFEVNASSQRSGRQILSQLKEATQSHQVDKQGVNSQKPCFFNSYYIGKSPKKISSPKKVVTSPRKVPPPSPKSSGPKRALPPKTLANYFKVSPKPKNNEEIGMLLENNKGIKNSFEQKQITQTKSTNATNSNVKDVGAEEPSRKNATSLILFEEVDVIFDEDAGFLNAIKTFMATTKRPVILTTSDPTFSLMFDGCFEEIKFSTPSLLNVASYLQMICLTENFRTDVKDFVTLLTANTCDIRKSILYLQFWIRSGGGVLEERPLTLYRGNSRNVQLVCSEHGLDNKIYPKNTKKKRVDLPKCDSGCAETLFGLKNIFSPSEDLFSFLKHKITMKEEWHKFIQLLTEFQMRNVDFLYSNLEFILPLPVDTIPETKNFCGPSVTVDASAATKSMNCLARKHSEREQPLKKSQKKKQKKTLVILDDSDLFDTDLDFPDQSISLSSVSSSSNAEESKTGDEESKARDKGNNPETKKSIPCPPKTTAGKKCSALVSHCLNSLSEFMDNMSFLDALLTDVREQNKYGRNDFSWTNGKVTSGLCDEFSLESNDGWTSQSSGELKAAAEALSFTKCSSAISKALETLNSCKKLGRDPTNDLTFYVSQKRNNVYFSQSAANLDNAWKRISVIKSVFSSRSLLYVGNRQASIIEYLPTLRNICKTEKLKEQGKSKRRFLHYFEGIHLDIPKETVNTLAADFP
Chain of D(1A) dopamine receptor (Homo sapiens) (P21728 whole entry, looked up): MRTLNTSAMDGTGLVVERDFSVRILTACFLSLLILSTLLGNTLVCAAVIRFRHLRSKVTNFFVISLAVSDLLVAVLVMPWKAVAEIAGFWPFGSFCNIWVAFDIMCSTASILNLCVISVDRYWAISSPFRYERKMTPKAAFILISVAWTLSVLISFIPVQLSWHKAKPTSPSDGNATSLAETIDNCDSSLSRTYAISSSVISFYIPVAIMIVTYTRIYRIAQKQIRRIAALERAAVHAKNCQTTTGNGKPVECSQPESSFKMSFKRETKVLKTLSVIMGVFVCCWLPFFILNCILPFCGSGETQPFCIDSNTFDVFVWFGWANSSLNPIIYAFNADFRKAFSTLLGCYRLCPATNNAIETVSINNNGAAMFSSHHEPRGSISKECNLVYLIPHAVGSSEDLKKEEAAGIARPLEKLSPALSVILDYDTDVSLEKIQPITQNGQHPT
Chain of Thyrotropin-releasing hormone receptor (Homo sapiens) (P34981 whole entry, looked up): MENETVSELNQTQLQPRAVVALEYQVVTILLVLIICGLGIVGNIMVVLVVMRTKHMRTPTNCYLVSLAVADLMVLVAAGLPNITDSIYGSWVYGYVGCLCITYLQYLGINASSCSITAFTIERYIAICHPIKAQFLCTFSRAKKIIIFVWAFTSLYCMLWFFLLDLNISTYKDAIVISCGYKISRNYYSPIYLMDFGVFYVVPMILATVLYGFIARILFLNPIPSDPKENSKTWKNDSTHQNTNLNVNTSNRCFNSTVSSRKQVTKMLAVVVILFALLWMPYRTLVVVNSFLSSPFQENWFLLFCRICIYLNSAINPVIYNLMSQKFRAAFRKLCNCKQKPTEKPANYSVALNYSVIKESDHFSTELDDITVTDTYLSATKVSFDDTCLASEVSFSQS
Chain of ATP-dependent 6-phosphofructokinase (Trypanosoma brucei brucei) (O15648 whole entry, looked up): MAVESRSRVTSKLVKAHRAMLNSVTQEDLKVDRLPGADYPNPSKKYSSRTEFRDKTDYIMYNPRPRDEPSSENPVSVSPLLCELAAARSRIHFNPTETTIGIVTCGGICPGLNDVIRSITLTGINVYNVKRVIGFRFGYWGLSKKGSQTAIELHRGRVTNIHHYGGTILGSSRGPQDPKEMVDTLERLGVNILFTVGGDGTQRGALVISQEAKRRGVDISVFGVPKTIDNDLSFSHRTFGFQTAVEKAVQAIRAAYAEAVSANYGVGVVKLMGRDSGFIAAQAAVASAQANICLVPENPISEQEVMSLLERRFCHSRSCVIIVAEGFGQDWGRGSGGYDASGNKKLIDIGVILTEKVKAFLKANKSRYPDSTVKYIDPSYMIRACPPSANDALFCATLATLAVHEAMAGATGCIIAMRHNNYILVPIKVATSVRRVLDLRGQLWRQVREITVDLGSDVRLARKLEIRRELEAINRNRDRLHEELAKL

For the compound `Oc1ccc2c3c1O[C@H]1c4oc5ccccc5c4C[C@@]4(O)C(C2)N(CC2CC2)CCC314` (stereo partly drawn), the Potency result in [1], in assay [2], in [3], in assay [4], in assay [5] and in [7] was “inactive” in each case. Also, the activation in assay [6] is 1.94% (inactive). In assay [7], the viability change was -2.78%. For the same compound, in [8], the call was inactive.
As to `Clc1cc(I)cc(Cl)c1NC1=NCCN1`, the Potency result in assay [1], in assay [2], in assay [3], in [4], in assay [5] and in [7] was “inactive” in each case. Besides, the activation in [6] is 1.69% (inactive). Besides, the viability change in assay [7] stood at 9.07%. For the same compound, in assay [8], the result was inactive.
`C[N+]1(C)CCN(c2ccccc2)CC1`: the Potency entry in [1], in assay [2], in assay [3], in assay [4], in assay [5] and in assay [7] was “inactive” in each case. In addition, the activation in assay [6] is 0.438% (inactive). Besides, in assay [7], the viability change is -2.09%. Moreover, in [8], the call was inactive.
Consider `CCOC(=O)c1ncn2c1[C@@H]1CCCN1C(=O)c1cc(OC)ccc1-2`, for which the Potency entry in assay [1], in [2], in assay [3], in assay [4], in assay [5] and in assay [7] was “inactive” each time. Besides, in [6], the activation is -0.25% (inactive). Moreover, the viability change in [7] is -9.51%. In addition, in [8], the outcome was inactive.
As for `c1ccc2c(c1)[I+]c1ccccc1-2`, the Potency result in [1], in assay [2], in assay [3] and in assay [4] was “inactive” throughout. Also, the Potency in assay [5] is 10.3 µM (active). Besides, the activation in assay [6] is -4.44% (inactive). The result in [8] was inactive.
With `CC12NC(Cc3ccccc31)c1ccccc12` (stereo not drawn), the Potency result in assay [1], in assay [2], in assay [3], in [9], in assay [4] and in assay [5] was “inactive” each time. For the same compound, the Potency result in assay [7] is “inactive”. Moreover, the viability change in [7] worked out at 6.2%. For the same compound, in [8], the call was inactive.
Consider `O=C1CC[C@@]2(O)C3Cc4ccc(O)c5c4C2(CCN3CC2CC2)[C@H]1O5` (stereo partly drawn), for which the Potency entry in [1], in [2], in assay [3], in assay [9], in [4] and in assay [5] was “inactive” in each case. In addition, the Potency entry in assay [7] is “inactive”. Besides, the activation in [6] is 1.31% (inactive). In [7], the viability change is -12.7%. In addition, the compound was classed as inactive in assay [8].
For the compound `CN(C(=O)Cc1ccc(Cl)c(Cl)c1)C(CN1CCCC1)c1cccc(OCC(=O)O)c1` (stereo not drawn), the Potency result in [1], in assay [2], in [3], in assay [4], in assay [5] and in assay [7] was “inactive” in each case. The activation in assay [6] was 0.25% (inactive). Moreover, the viability change in [7] was -6.12%. In assay [8], the outcome was inactive.
Take `NC(=O)CI`: the Potency result in assay [1], in assay [2], in assay [3], in assay [4], in assay [5] and in [7] was “inactive” in each case. For the same compound, in assay [6], the activation was -0.125% (inactive). Also, in [7], the viability change is 7.18%. Further, in assay [8], the call was inactive.
For the compound `COc1ccc(CNC(=O)/C=C/c2ccc3[nH]cc(CCN(C)C)c3c2)cc1`, the Potency entry in assay [1], in [2], in assay [3], in [4], in [5] and in assay [7] was “inactive” throughout. For the same compound, in [6], the activation was -0.312% (inactive). In assay [7], the viability change is -0.218%. In addition, the compound was classed as inactive in assay [8].
For `C[C@H](Cc1ccc2c(c1)OC(C(=O)O)(C(=O)O)O2)NC[C@H](O)c1cccc(Cl)c1`, the Potency entry in assay [1], in assay [2], in assay [3], in [4], in [5] and in assay [7] was “inactive” throughout. Also, the activation in [6] was 0.625% (inactive). For the same compound, the viability change in [7] came out at 0.983%. In addition, in [8], the compound was called inactive.
Take `CCS(=O)(=O)Nc1cccc(C(=C2CCCCC2)c2cnc[nH]2)c1`: the Potency result in [1], in [2], in assay [3], in assay [4], in assay [5] and in assay [7] was “inactive” each time. Besides, the activation in assay [6] was -5.69% (inactive). In addition, the viability change in assay [7] came to 1.78%. The result in assay [8] was inactive.
As for `CC(N)[C@H](O)c1ccc(O)c(O)c1` (stereo partly drawn), the Potency result in assay [1], in [2], in [3], in [4], in [5] and in [7] was “inactive” throughout. Further, the activation in assay [6] was 1.12% (inactive). Moreover, the viability change in [7] is -3.08%. In assay [8], the outcome was inactive.
In the case of `CC(Cc1ccc(OCC(=O)O)cc1)NCC(O)c1cccc(Cl)c1` (stereo not drawn), the Potency entry in assay [1], in assay [2], in assay [3], in assay [4], in [5] and in assay [7] was “inactive” each time. The activation in [6] was 0.5% (inactive). In assay [7], the viability change was -9.13%. Moreover, the result in [8] was inactive.
In the case of `CN1CCc2cccc(Cl)c2CC1`, the Potency entry in [1], in assay [2], in assay [4], in [5] and in assay [7] was “inactive” throughout. The Potency in assay [3] is 2.51 µM (active). Besides, the activation in assay [6] was 1.31% (inactive). Besides, the viability change in assay [7] amounted to 2.9%. For the same compound, in assay [8], the call was inactive.
For the compound `Clc1ccc(N2CC3CCC(C2)N3)nn1`, the Potency result in assay [1], in assay [2], in assay [3], in assay [4], in assay [5] and in assay [7] was “inactive” in each case. Also, in [6], the activation was 1.19% (inactive). In addition, the viability change in assay [7] is 4.91%. Besides, the compound was classed as inactive in assay [8].
For the compound `OC1CCCCC1N1CCC(c2ccccc2)CC1` (stereo not drawn), the Potency entry in assay [1], in assay [2], in assay [3], in [4], in assay [5] and in assay [7] was “inactive” each time. In assay [6], the activation was -3.5% (inactive). For the same compound, the viability change in [7] was -3.18%. The call in [8] was inactive.
Regarding `C=CCN(C1=NCCN1)c1c(Cl)cccc1Cl`, the Potency result in assay [1], in assay [2], in assay [3], in assay [9], in [4] and in assay [5] was “inactive” throughout. The Potency entry in assay [7] is “inactive”. The viability change in assay [7] is -5.34%. The result in assay [8] was inactive.
With `C[C@]12Cc3cn4c(nc3C=C1CCC1C2CC[C@@]2(C)[C@H]1CC[C@@]2(O)C#N)nc1ccccc14` (stereo partly drawn), the Potency result in assay [1], in assay [2], in assay [3] and in assay [4] was “inactive” throughout. Moreover, the Potency is 7.3 µM (active) in [5] and 13 µM (active) in assay [7]. In addition, the activation in assay [6] is -4.5% (inactive). In addition, the viability change in assay [7] was -1.99%. In addition, the result in assay [8] was inactive.
For the compound `C[N+]1(C)C2CCC1CC(OC(=O)c1c[nH]c3ccccc13)C2` (stereo not drawn), the Potency entry in assay [1], in [2], in assay [3], in [9], in assay [4] and in assay [5] was “inactive” each time. In addition, in assay [7], the Potency entry is “inactive”. Moreover, the activation in [6] is 0.188% (inactive). For the same compound, the viability change in [7] amounted to 2.15%. Moreover, the call in assay [8] was inactive.
Turning to `CC(=O)NBr`, the Potency result in [1], in assay [2], in [3], in assay [4], in assay [5] and in assay [7] was “inactive” throughout. The activation in [6] was -0.0625% (inactive). The viability change in [7] worked out at 1.41%. Also, in assay [8], the call was inactive.
`CC(N)c1cccc(Cl)c1Cl` (stereo not drawn): the Potency entry in assay [1], in assay [2], in assay [3], in assay [4], in assay [5] and in assay [7] was “inactive” throughout. Moreover, in assay [6], the activation was -0.188% (inactive). The viability change in assay [7] is 5.17%. For the same compound, in assay [8], the compound was called inactive.
